Assay [1] in a line: qHTS assay to identify small molecule agonists of the estrogen receptor alpha (ER-alpha) signaling pathway in the presence of an antagonist - cell viability counter screen (AID 1259386).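 Further: series mostly up to about 92 µM; cells exposed to compounds for 22 h at 37 °C before the viability read; nearly all actives have a fitted effect of over 30% in size.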 The gist of the method:
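Cells are starved of estrogens for 5 days in charcoal-stripped serum, seeded for 24hr and co-treated with ICI-182,780 (10.0nM final) and test compounds. After 22hr at 37C, viability is read as CellTiter-Fluor fluorescence.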

Assay [2] deals with Progesterone receptor (Homo sapiens) (UniProt P06401). Kind of assay: qHTS assay to identify small molecule agonists of the progesterone receptor (PR) signaling pathway (AID 1346784; calls by dose curve; further: nearly all actives have a fitted effect of over 30% in size). The gist of the method:
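Using charcoal-stripped serum (2%) to limit endogenous steroids, PR-UAS-bla HEK 293T cells received compounds for 16 hr at 37C after 6 hr plating; beta-lactamase FRET fluorescence was recorded following 2 hr substrate loading at room temperature.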

For assay [3] the target is unchanged. Kind of assay: qHTS assay to identify small molecule antagonists of the progesterone receptor (PR) signaling pathway (AID 1346795; active means well fitted inhibition curve with a large enough effect in the signal ratio in the repeat runs, not every such curve was filed as active; the % refers to the signal ratio). In short, it runs like this:
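Inhibition of R5020-induced (1 nM final) beta-lactamase reporter signal in PR-UAS-bla HEK293T cells was scored by FRET fluorescence after overnight (16 hr) compound treatment.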

A short description of assay [4]: qHTS assay to identify small molecule antagonists of the progesterone receptor (PR) signaling pathway - cell viability counter screen (AID 1346798). Further: series mostly up to about 92 µM; nearly all actives have a fitted effect of over 50% in size. In short, it runs like this: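 ATP content as viability readout: CellTiter-Glo luminescence, 30 min room temperature, in PR-UAS-bla HEK293T cells after 16 hr compound/R5020 treatment at 37C and 5% CO2.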
The nature of assay [5]: qHTS assay to identify small molecule agonists of the progesterone receptor (PR) signaling pathway - cell viability counter screen (AID 1346799; calls by dose curve; further: nearly all actives have a fitted effect of over 45% in size). In short, it runs like this:
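Cytotoxicity in PR-bla HEK293T cells: 16 h compound, 37C; CellTiter-Glo added post-FRET read; luminescence after 30 min RT.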

Assay [6] can be described thus: qHTS assay to identify small molecule antagonists of the TGF-beta/Smad signaling pathway - cell viability counter screen (AID 1346824). Further: nearly all actives have a fitted effect of over 50% in size. The gist of the method: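 Cytotoxicity counter-screen run in the same wells as the beta-lactamase Smad reporter read: CellTiter-Glo luminescence after 30 min at room temperature. HEK 293T SBE-bla cells had 5 hr compound exposure at 37 C with TGF-beta1 (0.25 ng/mL stock).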

A short description of assay [7]: qHTS assay to identify small molecule agonists of the TGF-beta/Smad signaling pathway - cell viability counter screen (AID 1346829). Further: top concentration of the series differs between compounds; nearly all actives have a fitted effect of over 45% in size. The gist of the method:
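Compound-treated SBE-bla HEK 293T cells (5 hr, 37 C) were assessed for viability with CellTiter-Glo in parallel with the reporter read.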

A short description of assay [8]: qHTS assay to identify small molecule agonists of the TGF-beta/Smad signaling pathway (AID 1346859; active means well fitted activation curve with a large enough effect in the signal ratio in the repeat runs, not every such curve was filed as active; the % refers to the signal ratio; further: series mostly up to about 77 µM). In short, it runs like this: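 Stable Smad binding element-beta-lactamase HEK 293T cells; 5 hr compound exposure at 37 C under 5% CO2; 2 hr room-temperature substrate step; fluorescence excited at 405 nm, collected at 460 nm and 530 nm.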
Assay [9] has as its target Thyrotropin-releasing hormone receptor (Homo sapiens) (UniProt P34981). The assay is described as follows: qHTS assay to identify small molecule antagonists of the thyrotropin-releasing hormone receptor (TRHR) signaling pathway (AID 1346877; active means well fitted inhibition curve with a large enough effect in the repeat runs, not every such curve was filed as active; further: series mostly up to about 51 µM). In short, it runs like this:
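Cells (TRHR-HEK293) are plated and kept 18 h at 37 °C/5% CO2. A calcium-sensitive dye is added for 2 h, compound follows for 5 min at room temperature, and TRH is then given at 1 nM final.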

The target is the same in assay [10]. Kind of assay: qHTS assay to identify small molecule agonists of the thyrotropin-releasing hormone receptor (TRHR) signaling pathway (AID 1346891; calls by dose curve;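 further: HEK293 cells expressing TRHR with calcium dye readout; series mostly up to about 58 µM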). In short, it runs like this:
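In 1536-format, 1500 TRHR-Hek293 cells per well grew 18 h, took up calcium dye for 2 h at 37 °C, received compound, and were read kinetically; 15-point titrations, triplicates.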

Assay [11] can be described thus: Human pregnane X receptor (PXR) small molecule agonists, qHTS cell viability counter screen (AID 1346977). Further: nearly all actives have a fitted effect of over 50% in size. In short, it runs like this:
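Readout is CellTiter-Fluor fluorescence from PXR-Luc HepG2 cells. Plated cells rested 5hr, then were treated with compounds for 24hr at 37C and 5% CO2, with reagent present during the last hour.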

Assay [12] can be described thus: Caspase-3/7 induction in CHO-K1 cells by small molecules, qHTS cell viability counter screen (AID 1346979). Further: nearly all actives have a fitted effect of over 35% in size. In short, it runs like this:
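To flag cytotoxic compounds, treated CHO-K1 wild-type cells were given CellTiter-Fluor at 16hr and read fluorescently after 1hr at 37C; the caspase-3/7 luminescence was measured in these same wells.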

A short description of assay [13]: Caspase-3/7 induction in CHO-K1 cells by small molecules, qHTS assay (AID 1346980). Further: nearly all actives have a fitted effect of over 15% in size. In short, it runs like this: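 Luminescent Caspase-Glo 3/7 read (30min, room temperature) quantified apoptosis induction. Cells were wild-type CHO-K1, treated with compound for 17hr at 37 C and 5% CO2.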
Assay [14] can be described thus: Caspase-3/7 induction in HepG2 cells by small molecules, qHTS cell viability counter screen (AID 1346981). Further: series mostly up to about 92 µM; nearly all actives have a fitted effect of over 30% in size. In short, it runs like this:
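Steps: seed 2,000 HepG2 cells per well; incubate 5 hr at 37 C; pin-add compounds in DMSO; incubate 16 hr; add CellTiter-Fluor; after 1 hr at 37 C and 5% CO2, read fluorescence.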

Assay [15] has as its target Nuclear receptor subfamily 1 group I member 2 (Homo sapiens) (UniProt O75469). The assay is described as follows: Human pregnane X receptor (PXR) small molecule agonists, qHTS assay (AID 1346982). Further: nearly all actives have a fitted effect of over 35% in size. Further: potency means the concentration at half of the fitted maximal effect. In short, it runs like this:
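Agonist mode qHTS: PXR-Luc HepG2 cells plated 5 hr before DMSO-dissolved compounds were pinned in, cultured 24 hr at 37 C, 5% CO2; ONE-Glo luminescence readout.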

Assay [16] in a line: Caspase-3/7 induction in HepG2 cells by small molecules, qHTS assay (AID 1346978). Further: nearly all actives have a fitted effect of over 15% in size. In short, it runs like this:
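Caspase-3/7 induction was measured by Caspase-Glo 3/7 luminescence (30 min, room temperature) after a 17 hr compound exposure of wild-type HepG2 cells seeded at 2,000 per well and pre-incubated 5 hr.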

Assay [17] concerns the target Cytochrome P450 2D6 (Homo sapiens) (UniProt P10635). The assay is described as follows: Cytochrome P450 Family 2 Subfamily D Member 6 (CYP2D6) small molecule antagonists: luciferase reporter qHTS assay (AID 1671196). Further: nearly all actives have a fitted effect of over 50% in size. Further: potency means the concentration at half of the fitted maximal effect. In short, it runs like this: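 P450-Glo format: CYP2D6 converts a proluciferin substrate to luciferin in an NADPH-driven reaction lasting 1 h at room temperature. Light output, proportional to CYP2D6 activity, reflects interference by test chemicals.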

Assay [18] concerns the target Nuclear receptor subfamily 1 group I member 2 (Rattus norvegicus) (UniProt Q9R1A7). The assay is described as follows: Rat pregnane X receptor (rPXR) activation by small molecules, qHTS assay (AID 1346983). Further: nearly all actives have a fitted effect of over 20% in size. The conditions noted are these: rPXR luciferase reporter cells, One-Glo luminescence, 24 h; max activation: hits give high values. The gist of the method: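 Luminescent readout (One-Glo luciferase, 30 min room temperature) followed 24 hr compound treatment at 37 C of rPXR cells plated 2,000 per well and preincubated 5hr; qHTS format with compounds delivered in DMSO.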

In assay [19] the target is Nuclear receptor subfamily 1 group I member 2 (Homo sapiens) (UniProt O75469). Kind of assay: CYP3A4 induction through human pregnane X receptor (PXR) by small molecules, qHTS assay (AID 1346984). Further: nearly all actives have a fitted effect of over 40% in size. The gist of the method: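 Steps: seed DPX-2 cells, 5 hr at 37C; pin-transfer compounds; 24 hr at 37C; add Luciferin-IPA (3uM final), 3 hr at 37C; add One-Glo, 30 min RT; read luminescence.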

Assay [20] shares this target. Kind of assay: Human pregnane X receptor (PXR) activation by small molecules, qHTS assay (AID 1346985). Further: nearly all actives have a fitted effect of over 40% in size. In short, it runs like this:
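DPX-2 cells (HepG2 co-transfected with a PXR response element and a CYP3A4-promoter luciferase construct) were seeded at 2,000 per well, rested 5 hr at 37C, then exposed to DMSO-dissolved compounds for 24 hr. Activation was read as luciferase luminescence.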

Molecules are shown by their SMILES. Unmarked numbers belong to inactive results. Inconclusive results are not listed. Activity calls are given as the source filed them. Unless noted, the call rests on the fitted dose curve; in most records, active means well fitted curve in the direction sought with a large enough effect in the repeat runs; inconclusive means weak or mixed curves; inactive means no such curve, though single readings can be large; an effect the other way counts as inactive or inconclusive.
On the % scale 0 is the no-effect control and ±100 the full control effect.

Sequence of Nuclear receptor subfamily 1 group I member 2 (Homo sapiens) (O75469 whole entry, looked up): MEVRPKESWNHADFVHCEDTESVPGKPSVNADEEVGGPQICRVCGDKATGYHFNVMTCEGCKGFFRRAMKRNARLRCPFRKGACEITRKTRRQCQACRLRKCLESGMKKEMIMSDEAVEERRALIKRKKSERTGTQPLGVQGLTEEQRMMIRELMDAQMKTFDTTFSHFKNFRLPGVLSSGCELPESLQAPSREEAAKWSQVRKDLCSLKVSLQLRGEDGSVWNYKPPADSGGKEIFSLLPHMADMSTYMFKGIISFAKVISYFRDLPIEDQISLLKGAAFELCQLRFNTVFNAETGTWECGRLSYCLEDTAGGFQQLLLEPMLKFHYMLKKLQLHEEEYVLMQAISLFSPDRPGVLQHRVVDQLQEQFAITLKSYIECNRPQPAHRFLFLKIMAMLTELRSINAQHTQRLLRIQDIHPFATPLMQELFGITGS
Sequence of Thyrotropin-releasing hormone receptor (Homo sapiens) (P34981 whole entry, looked up): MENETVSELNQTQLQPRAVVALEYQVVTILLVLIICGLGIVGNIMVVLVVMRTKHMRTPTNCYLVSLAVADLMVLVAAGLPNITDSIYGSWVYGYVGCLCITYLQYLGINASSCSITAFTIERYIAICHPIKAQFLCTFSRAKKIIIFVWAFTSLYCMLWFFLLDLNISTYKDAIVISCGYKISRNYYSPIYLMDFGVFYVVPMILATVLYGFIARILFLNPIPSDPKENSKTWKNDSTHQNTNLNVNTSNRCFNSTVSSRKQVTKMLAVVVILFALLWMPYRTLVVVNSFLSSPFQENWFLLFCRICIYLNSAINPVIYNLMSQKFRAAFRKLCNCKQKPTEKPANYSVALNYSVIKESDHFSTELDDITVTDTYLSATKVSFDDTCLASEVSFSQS
Sequence of Progesterone receptor (Homo sapiens) (P06401 whole entry, looked up): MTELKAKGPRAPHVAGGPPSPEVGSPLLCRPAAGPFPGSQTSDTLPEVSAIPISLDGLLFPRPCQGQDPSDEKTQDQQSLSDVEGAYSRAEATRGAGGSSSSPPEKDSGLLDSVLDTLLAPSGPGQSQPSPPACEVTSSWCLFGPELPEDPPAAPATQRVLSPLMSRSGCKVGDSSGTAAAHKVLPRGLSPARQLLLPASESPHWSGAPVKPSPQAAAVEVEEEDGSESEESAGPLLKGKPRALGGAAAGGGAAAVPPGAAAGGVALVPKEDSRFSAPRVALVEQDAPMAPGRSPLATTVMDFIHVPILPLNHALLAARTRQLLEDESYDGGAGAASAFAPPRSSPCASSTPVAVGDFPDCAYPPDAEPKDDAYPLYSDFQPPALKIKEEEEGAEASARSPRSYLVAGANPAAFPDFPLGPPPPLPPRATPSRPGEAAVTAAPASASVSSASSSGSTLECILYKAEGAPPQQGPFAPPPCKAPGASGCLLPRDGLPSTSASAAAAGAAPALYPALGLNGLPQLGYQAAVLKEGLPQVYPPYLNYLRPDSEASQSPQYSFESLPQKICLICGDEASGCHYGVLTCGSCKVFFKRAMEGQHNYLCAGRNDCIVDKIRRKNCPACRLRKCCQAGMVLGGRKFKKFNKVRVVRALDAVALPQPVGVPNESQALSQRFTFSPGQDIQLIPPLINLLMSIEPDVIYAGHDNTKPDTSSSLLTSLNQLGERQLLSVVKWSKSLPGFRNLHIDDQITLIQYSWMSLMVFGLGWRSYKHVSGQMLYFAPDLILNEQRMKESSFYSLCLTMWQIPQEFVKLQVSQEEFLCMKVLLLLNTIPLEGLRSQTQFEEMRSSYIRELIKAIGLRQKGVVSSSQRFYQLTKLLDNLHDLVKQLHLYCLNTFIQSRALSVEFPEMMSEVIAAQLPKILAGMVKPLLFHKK
Sequence of Cytochrome P450 2D6 (Homo sapiens) (P10635 whole entry, looked up): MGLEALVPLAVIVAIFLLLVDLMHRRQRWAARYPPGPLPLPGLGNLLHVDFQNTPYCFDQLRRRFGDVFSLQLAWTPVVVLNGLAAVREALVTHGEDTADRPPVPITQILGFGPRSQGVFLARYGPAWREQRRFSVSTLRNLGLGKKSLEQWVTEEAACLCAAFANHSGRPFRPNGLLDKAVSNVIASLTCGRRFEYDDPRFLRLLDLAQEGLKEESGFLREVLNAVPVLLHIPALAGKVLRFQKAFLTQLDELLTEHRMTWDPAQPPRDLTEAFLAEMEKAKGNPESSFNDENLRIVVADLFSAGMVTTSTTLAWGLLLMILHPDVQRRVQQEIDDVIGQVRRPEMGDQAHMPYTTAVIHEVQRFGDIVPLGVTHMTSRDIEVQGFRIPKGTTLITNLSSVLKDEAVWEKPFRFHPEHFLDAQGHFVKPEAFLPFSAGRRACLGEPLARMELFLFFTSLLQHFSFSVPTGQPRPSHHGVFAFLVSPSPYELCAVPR
Sequence of Nuclear receptor subfamily 1 group I member 2 (Rattus norvegicus) (Q9R1A7 whole entry, looked up): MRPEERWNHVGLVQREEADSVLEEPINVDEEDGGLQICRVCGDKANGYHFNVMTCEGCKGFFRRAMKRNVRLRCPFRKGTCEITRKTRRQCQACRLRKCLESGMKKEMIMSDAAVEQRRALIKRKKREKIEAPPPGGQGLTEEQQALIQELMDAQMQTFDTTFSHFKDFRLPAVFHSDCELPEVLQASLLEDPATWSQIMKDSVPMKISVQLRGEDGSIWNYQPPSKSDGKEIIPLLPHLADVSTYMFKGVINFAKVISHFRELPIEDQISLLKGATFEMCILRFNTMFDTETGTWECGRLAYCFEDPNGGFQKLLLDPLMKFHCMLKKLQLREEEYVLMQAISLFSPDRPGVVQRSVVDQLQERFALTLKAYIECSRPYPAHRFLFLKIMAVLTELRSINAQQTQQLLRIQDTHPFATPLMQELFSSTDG

For the compound `CC(O)C1CCCCC1` (centres undefined), the Potency result in [1], in [3], in [4], in assay [5], in assay [6] and in assay [7] was “inactive” in each case. Further, the Potency result in assay [10], in [11], in assay [12], in assay [13], in assay [14] and in assay [15] was “inactive” each time. Moreover, the result in assay [2], in assay [8] and in [9] was inactive.

As for `CCOc1ccc(NC(=O)CC(C)=O)cc1`, the Potency entry in assay [1], in [3], in [4], in [5], in assay [6] and in assay [7] was “inactive” in each case. For the same compound, the Potency result in [10], in assay [11], in [12], in assay [13], in assay [14] and in assay [15] was “inactive” each time. The outcome in assay [2], in assay [8], in [9] and in assay [16] was inactive. The Potency in [17] was 35.6 µM (active).

`S=C(S)NCCNC(=S)S`: the Potency entry in assay [1], in assay [3], in [4], in assay [5], in [6] and in assay [7] was “inactive” in each case. The Potency entry in assay [11], in [12], in [13], in [14], in assay [15] and in assay [17] was “inactive” in each case. Also, the result in assay [2], in assay [8] and in [16] was inactive.

As for `CN1CCC[C@@H]1c1cccnc1`, the Potency entry in [1], in assay [3], in assay [4], in assay [5], in assay [6] and in assay [7] was “inactive” in each case. Moreover, the Potency result in [10], in [11], in [12], in [13], in [14] and in [15] was “inactive” in each case. Further, the Potency entry in [19] and in [20] was “inactive” throughout. For the same compound, the call in assay [2], in assay [8] and in [9] was inactive. Further, in assay [18], the max activation was -0.0949%. In assay [17], the Potency is 38.9 µM (active).

In the case of `COC(Cc1ccccc1)OC`, the Potency entry in assay [1], in assay [3], in [4], in assay [5], in assay [6] and in [7] was “inactive” throughout. For the same compound, the Potency result in assay [10], in [11], in [12], in [13], in [14] and in assay [15] was “inactive” each time. In addition, in [17], the Potency entry was “inactive”. Besides, the call in assay [2], in assay [8], in [9] and in [16] was inactive.

As to `O=S1(=O)N=C(O)c2ccccc21`, the Potency entry in [1], in assay [3], in assay [4], in assay [5], in [6] and in assay [10] was “inactive” throughout. Also, the Potency result in assay [11], in [12] and in [13] was “inactive” throughout. Further, the compound was classed as inactive in [2], in assay [8], in [9] and in [16].

With `CC(CN)CCCN` (centres undefined), the Potency entry in assay [1], in assay [3], in assay [4], in assay [5], in [6] and in [7] was “inactive” in each case. The Potency result in [10], in assay [11], in assay [13] and in assay [14] was “inactive” throughout. Besides, the outcome in assay [2], in assay [8], in assay [9] and in assay [16] was inactive. Further, the Potency in assay [15] is 24.3 µM (active); in [17] it was 22.4 µM (active).

Regarding `CCCCCCCCCCCCCCC1CO1` (centres undefined), the Potency entry in assay [1], in [3], in [4], in [5], in assay [6] and in assay [7] was “inactive” throughout. Moreover, the Potency result in [10], in assay [11], in assay [12], in assay [13], in [14] and in assay [15] was “inactive” throughout. In addition, the Potency result in assay [17] is “inactive”. The result in assay [2], in assay [8], in assay [9] and in assay [16] was inactive.

The values are drawn from PubChem BioAssay (Tox21).
